Measured potencies and affinities stand elsewhere. Active and inactive are the calls of the source.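 The calls were made as follows: active = compounds that lower cell ATP signal, with a fitted half-maximal concentration within a set limit; inconclusive = flat curve with moderate signal loss, or poor fit; inactive = the rest.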
Assay: A375 melanoma cell cytotoxicity, dose response, counter-screen for MITF inhibitor project, CellTiter-Glo luminescence, dry powder, set 6 (AID 624488)
Settings: A375 viability, CellTiter-Glo ATP luminescence, 24 h; series mostly up to 35 µM

Row | SMILES | outcome
1 | O=C1C(NS(=O)(=O)c2ccccc2)=C(c2ccccc2)C(=O)c2ccccc21 | inactive
2 | CNC1=CC(=O)c2ccccc2C1=O | inactive
3 | O=C1C=C(NS(=O)(=O)c2ccc(Br)cc2)C(=O)c2ccccc21 | inactive
4 | NC1=C(NS(=O)(=O)c2ccc(Br)cc2)C(=O)c2ccccc2C1=O | inactive
5 | O=C1C=C(NS(=O)(=O)c2ccccc2)C(=O)c2ccccc21 | inactive
6 | NC1=C(NS(=O)(=O)c2cccs2)C(=O)c2ccccc2C1=O | inactive
7 | NC1=C(NS(=O)(=O)c2ccc(Br)s2)C(=O)c2ccccc2C1=O | inactive
8 | O=C1C=C(NS(=O)(=O)c2cccs2)C(=O)c2ccccc21 | inactive

From PubChem BioAssay AID624488 (Broad Institute, 2012)
